This excerpt belongs to a sample that is enriched for hits.
Lamin A splicing: qHTS Assay for Modulators of Lamin A Splicing; HeLa LMNA splicing GFP/RFP minigene ratio, 48 h; Potency, µM (doses to about 46.1 µM), inactives show at the highest dose ratio change, negative = inhibition, actives largely listed as inhibitors; hit rate 0.01% among 200,000; active = well fitted inhibition curve with a large enough effect in the signal ratio, with a control signal flat, not every such curve was filed as active; inconclusive = small, poorly fitted or top-dose-only effect, or effect the other way, or a change in a side signal; the % refers to the signal ratio; note: potency is the fitted concentration of half-maximal effect
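S3 HeLa cells stably expressing lamin A-EGFP splicing minigene plus DsRed2, 600 cells/well, 48 h compound exposure at 37C. Laser-scanning cytometry; analysed as GFP (500-530 nm)/RFP (575-640 nm) total intensity ratio; 0.5% DMSO vehicle.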
IMPase inh: qHTS Assay for Identifying the Cell-Membrane Permeable IMPase Inhibitors | 120,000 tested, under 10 active | inhibition (IP1 accumulation), % at 46.1 µM | AID 901, 2007 | CHO-M1 cells, IP1 accumulation, HTRF TR-FRET ratio | Inositol monophosphatase 1 (Rattus norvegicus), P97697; active = well fitted curve in the direction sought with a large enough effect in the signal ratio, not every such curve was filed as active; inconclusive = small, poorly fitted or top-dose-only effect, or a change in a side signal; inactive = no such curve, though single readings can be large or run the other way; the % refers to the signal ratio;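 note: cells stimulated with carbachol in lithium chloride buffer; plate controls were DMSO basal wells for no effect and reference inhibitor wells for full effect; higher means more IMPase inhibition seen as more IP1 and lower FRET ratio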
Target sequence (P97697 whole entry, looked up): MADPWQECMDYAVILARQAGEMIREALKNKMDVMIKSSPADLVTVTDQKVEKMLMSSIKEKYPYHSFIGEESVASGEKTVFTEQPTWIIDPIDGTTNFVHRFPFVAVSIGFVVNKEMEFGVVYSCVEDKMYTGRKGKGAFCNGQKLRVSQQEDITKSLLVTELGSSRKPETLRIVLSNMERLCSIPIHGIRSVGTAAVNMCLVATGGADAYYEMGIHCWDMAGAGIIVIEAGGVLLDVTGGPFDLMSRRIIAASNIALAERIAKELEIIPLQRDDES
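CHO-M1 cells (CHO stably expressing M1 receptor), compound up to 46 uM final, stimulated with carbachol (50 uM as added) in buffer with 50mM LiCl, pH 7.4, 30 min at 37C. Cytosolic IP1 read by TR-FRET; AC50 from Hill fits.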
PNC assembly inh: High Content Assay for Compounds that inhibit the Assembly of the Perinucleolar Compartment; PC3M PTB-GFP, PNC prevalence imaging, 16 h; active compounds read low; activity change (PNC), negative = inhibition, % at 10 µM; hit rate 3.1% among 140,000;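 active = readout at or below -70, meaning at least 70% loss of cells showing the perinucleolar compartment, a nuclear body marking cancer cells; inconclusive = readout between -30 and a set limit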;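 note: plate controls were DMSO wells for no effect and camptothecin positive control wells for full effect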
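Read-out is percentage of cells bearing a perinucleolar compartment, from automated 20x imaging of fixed, Hoechst-stained PC3M PTB-GFP cells. Cells were seeded 4 h, then exposed 16 h to compound (23 nl of library stock) in duplicate plates.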
Numbers without * were called inactive; ? = inconclusive; / = no result shown; [ ] = dose if it differs, or a comment. Unless noted, % is set by controls: 0 for no effect and ±100 for the full control effect.

SMILES | Lamin A splicing | IMPase inh | PNC assembly inh
Cc1ccc(CNC(=O)C(CC(C)C)N2Cc3ccccc3C2=O)cc1 (stereo not given) | 6.0%[46 µM] | / | /
COc1cc(S(=O)(=O)N2CCC(c3nc4ccccc4s3)CC2)ccc1S(=O)(=O)NC1CCCC1 | ? | 3.4 | -100.0*
CCOC(=O)Cc1nnc(NC(=O)CSc2nncn2C)s1 | 2.2% | -4.5 | -3.7
CCOC(=O)c1scc(-c2ccccc2)c1S(=O)(=O)Nc1cc(Cl)c(OC)cc1OC | -12.6%[46 µM] | / | /
COc1ccc(Nc2nc(-c3sc(N)nc3C)cs2)cc1 | 12.2% | -7.0 | ?
O=C(c1cccs1)N1CCc2ccccc21 | 22.7% | -0.6 | ?
CCCCCOc1ccc(Br)cc1/C(C)=N/NC1=NCCN1 | ? | ? | -88.5*
CN(C(=O)c1cc2c(=O)n3ccccc3nc2n1C)c1ccccc1 | 9.4%[46 µM] | / | /
CNC(=O)c1ccc(OCc2ccccc2)c(OC)c1 | -2.0% | 5.3 | -106.5*
OC(C#CCN1CCCC1)c1ccccc1 (stereo not given) | -2.9% | 9.5 | -86.5*
COc1cc2c(cc1NC(=O)COc1ccc(Cl)cc1Br)oc1ccccc12 | / | -0.8 | /
Cc1ccc2nc(-c3ccccc3O)c(Nc3ccc4c(c3)OCCO4)n2c1 | -4.8% | / | -113.4*
O=S(=O)(N/N=C/c1cccc(OC2CSC2)c1)c1ccccc1 | -6.0% | / | -112.2*
CCC1CCc2c(sc(NC(=O)C3c4ccccc4Oc4ccccc43)c2C(N)=O)C1 (stereo not given) | -15.7% | -4.8 | -94.9*
CCOC(=O)c1ccc2oc(=O)n(Cc3ccccc3)c2c1 | 24.2%[46 µM] | / | /
N#CC1=C2SCC(O)(c3ccccc3)N2C(=O)CC1c1cccs1 (stereo not given) | ? | ? | -88.6*
COC(=O)c1c(NC(=O)CSc2nc(-c3ccco3)cc(C(F)(F)F)n2)sc2c1CCCC2 | 2.7% | 1.7 | -23.7
Cn1cnc(S(=O)(=O)N2CCCC(C(=O)NCc3ccccc3Cl)C2)c1 (stereo not given) | 7.6%[46 µM] | / | /
O=C(Cc1ccccc1)NC1CC(=O)N(c2ccccc2)C1 (stereo not given) | 11.8%[46 µM] | / | /
CCCCNC(=O)c1cnc2sc(N3CCCCCC3)nn2c1=O | -18.3%[46 µM] | / | /
CC1=CC(C)(C)N(C(=O)CCl)c2cc(C)ccc21 | -2.6%[46 µM] | / | /
CCOC(=O)c1c(NC(=O)COc2ccc(Br)cc2)sc2c1CCCC2 | -12.9%[46 µM] | / | /
Nc1nc2n(n1)C(c1ccc(Cl)cc1)CC(c1ccc(F)cc1)N2 (stereo not given) | -16.8% | 3.7 | -119.3*
O=C(Nc1cc(Cl)cc(Cl)c1)c1cc(S(=O)(=O)N2CCc3ccccc3C2)ccc1F | 7.1%[46 µM] | / | /
O=c1oc(-c2ccccc2Cl)nc2ccsc12 | 5.0% | -4.7 | ?
SMILES | Lamin A splicing | IMPase inh | PNC assembly inh
C=C(C)Cn1c(=O)c2c(nc3n2CCN3c2ccc(CC)cc2)n(C)c1=O | 11.1%[46 µM] | / | /
CCOC(=O)c1c(C)[nH]c(C(=O)OCC(=O)Nc2cc(C)ccc2OC)c1C | 7.7% | -2.0 | -13.7
CC(C)CC(=O)N1CCN(S(=O)(=O)c2ccc(F)cc2)CC1 | 6.1% | -2.6 | -119.1*
O=C(NC(=S)Nc1cccnc1)c1cccs1 | -3.1%[46 µM] | / | /
CCc1nnc(NC(=O)CSc2nnc3c(C)cc4c(C)ccc(C)c4n23)s1 | ? | 0.0 | -112.6*
CCN(CC)C(=O)CSc1nnc(CCN)o1 | 3.5% | -4.5 | -81.7*
NC(=O)c1ccccc1NC(=S)NC(=O)CCc1ccccc1 | ? | / | -108.4*
CCc1nn2c(=O)cc(COC(=O)COc3ccc(OC)cc3)nc2s1 | -10.3%[46 µM] | / | /
OCCNc1nc(Nc2ccccc2)nc(Nc2ccccc2)n1 | -3.5% | -8.6 | 1.9
Cc1ccc(/C=C/C(=O)N2CCN(c3cccc(C(F)(F)F)c3)CC2)cc1 | -9.8% | 4.1 | -14.2
COc1ccc(-c2nc(-c3ccccc3)c(-c3ccc(F)cc3)[nH]2)c(OC)c1C | / | 5.1 | /
CCN(CC)S(=O)(=O)c1ccc(C)c(NC(=O)CN(C)C)c1 | -9.2% | 3.5 | -83.9*
O=C(OC1CCOC1=O)c1ccc(NS(=O)(=O)c2cccs2)cc1 (stereo not given) | -8.9%[46 µM] | / | /
CCOC(=O)c1ccc(NC(=O)N2CCN(C(=O)C3CCCO3)CC2)cc1 (stereo not given) | -3.0%[46 µM] | / | /
O=C(CCN1CCN(CCO)CC1)Nc1ccc(C2CCCC2)cc1 | -14.2%[9.22 µM] | / | /
Cc1cc(C)cc(N2CC(c3nnc(NC(=O)c4ccco4)s3)CC2=O)c1 (stereo not given) | -15.0%[46 µM] | / | /
Cc1ccc(OCCn2cc(C(=S)N3CCCC3)c3ccccc32)cc1C | ? | 5.6 | -106.1*
COC(=O)c1c(NC(=O)c2c(OC)cccc2OC)sc2c1CCCC2 | / | -13.8 | /
COc1cccc(-c2nnn(CC(=O)O)n2)c1 | 6.2% | -6.5 | -91.3*
O=C(CSCCO)Nc1ccc(C2CCCCC2)cc1 | -3.1% | -9.4 | -126.9*
CN(C)CCNC(=O)/C=N/O | -13.0% | 4.2 | -88.9*
COC(=O)Cc1ccc(NC(=S)N2CCCCC2C)cc1 (stereo not given) | 3.0%[46 µM] | / | /
Cc1ccc(NC(=S)Nc2ccc(F)cc2)c(C)c1 | -5.6%[46 µM] | / | /
CC(C(=O)NC(C)(C)C)N(Cc1cccs1)C(=O)CCN1CCc2ccccc21 (stereo not given) | 3.8%[46 µM] | / | /
OCCNc1nc(C2CC2)nc2c1nnn2Cc1ccccc1Cl | ? | -1.4 | ?
SMILES | Lamin A splicing | IMPase inh | PNC assembly inh
COc1cccc(C2=CC(c3cccc(OC)c3OC(F)F)n3nnnc3N2)c1 (stereo not given) | ? | 0.1 | 18.5
Cc1cc(C(F)(F)F)nn1Cc1n[nH]c(=S)n1Cc1ccccc1 | -10.4% | 4.1 | -100.0*
COc1ccc(Br)c2c1-c1nc(NC(=O)c3cccc(C)c3)sc1C2 | / | -3.7 | /
O=C(CSc1nnc(-c2ccncc2)n1Cc1ccco1)N1c2ccccc2Sc2ccc(Cl)cc21 | -8.7% | -7.0 | -100.0*
Cc1cc(C)cc(OCC(=O)NCC2CCCO2)c1 (stereo not given) | 2.7% | -3.2 | 64.4
O=S1(=O)CCN(OCc2ccc(F)cc2Cl)CC1 | -9.6%[46 µM] | / | /
CC1(CCc2ccccc2)NC(=S)N(c2ccccc2)N1 (stereo not given) | ? | / | -123.8*
C=CCc1cc(C)ccc1OCCOCCn1ccnc1 | ? | / | 29.2
NCCc1c(-c2ccccc2)n(-c2ccccc2)c2ccccc12 | 11.4%[9.22 µM] | / | /
Cc1ccc(C)n1-c1sc2c(c1C#N)CCCC2 | 19.5% | 0.5 | -100.0*
Cc1ccc(Cc2cnc(NC(=O)c3ccco3)s2)cc1 | ? | 6.2 | 13.5
O=C(COC(=O)c1ccccc1NS(=O)(=O)c1cc([N+](=O)[O-])ccc1Cl)c1ccccc1 | -13.5%[9.22 µM] | / | /
CC1CN(C(=O)N(C)C)CCN1C(=O)N(C)C (stereo not given) | -1.3% | 4.7 | -126.5*
CCNC(=S)N1CCN(c2cccc(C(F)(F)F)c2)CC1 | ? | / | 52.7
CCOc1ccc2cc(-c3nnc(Nc4ccc(C)cc4)s3)c(=O)oc2c1 | / | -1.5 | /
